Screens (PubChem)
Rows were chosen to be rich in hits. Some 1.8% of all compounds tested hit in one or more screens of this group.
Pyk2 oligo antag: blocks oligomerization of human Pyk2 in cells | Q14289 | Q293 cells, Pyk2 FERM NanoBiT luminescence; stronger effect = lower value | z-score (the deposit names both 25 µM and 10 µM) | actives 0.83% (n = 99,000);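 active means Z-score of -3 or lower, scaled per plate to the spread of control and sample wells; inactive means z-score above -3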;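 further: negative z-score means lost luminescence so less FERM oligomerization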
Target sequence (Q14289 whole entry, looked up): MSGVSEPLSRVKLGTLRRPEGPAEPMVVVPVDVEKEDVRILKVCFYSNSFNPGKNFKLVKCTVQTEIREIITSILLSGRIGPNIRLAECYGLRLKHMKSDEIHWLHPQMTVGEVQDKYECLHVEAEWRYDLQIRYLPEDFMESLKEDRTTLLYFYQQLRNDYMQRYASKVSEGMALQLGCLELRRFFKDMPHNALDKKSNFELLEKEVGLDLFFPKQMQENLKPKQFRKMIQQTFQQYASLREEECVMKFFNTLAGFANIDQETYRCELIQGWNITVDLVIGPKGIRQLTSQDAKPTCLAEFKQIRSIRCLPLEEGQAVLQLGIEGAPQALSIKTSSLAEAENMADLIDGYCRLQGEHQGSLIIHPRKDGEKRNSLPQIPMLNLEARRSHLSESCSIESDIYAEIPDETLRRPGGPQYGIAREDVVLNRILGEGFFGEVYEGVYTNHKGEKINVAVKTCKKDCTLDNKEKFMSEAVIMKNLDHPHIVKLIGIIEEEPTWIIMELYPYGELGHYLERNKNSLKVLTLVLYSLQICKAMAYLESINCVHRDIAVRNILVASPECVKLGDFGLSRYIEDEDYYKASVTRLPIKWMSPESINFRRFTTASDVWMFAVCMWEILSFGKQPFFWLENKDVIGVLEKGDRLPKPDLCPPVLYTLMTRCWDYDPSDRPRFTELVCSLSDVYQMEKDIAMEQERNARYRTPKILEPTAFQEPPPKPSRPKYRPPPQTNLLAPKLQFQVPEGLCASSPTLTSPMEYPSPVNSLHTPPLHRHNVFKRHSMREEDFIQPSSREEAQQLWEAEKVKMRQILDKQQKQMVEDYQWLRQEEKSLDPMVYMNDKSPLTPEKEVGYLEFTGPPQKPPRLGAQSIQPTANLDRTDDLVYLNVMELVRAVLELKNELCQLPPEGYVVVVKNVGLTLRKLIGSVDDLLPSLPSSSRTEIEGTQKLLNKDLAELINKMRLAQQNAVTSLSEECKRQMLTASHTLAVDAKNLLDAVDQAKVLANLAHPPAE
FAK inh: FAK (human) kinase inhibition | Q05397 | biochemical FAK kinase activity assay | inhibition, %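 (tested at 7 µM)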 | actives 0.84% (n = 97,000) | AID 727; in the data active means inhibition above about 19%;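 further: 0% = DMSO and 100% = reference compound high control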
CD11b adhes enh: enhancers of human CD11b/CD18 binding to fibrinogen. actives 0.07% (n = 93,000). P05107+P11215. K562 CD11b/CD18 adhesion to fibrinogen, ATPlite luminescence. activation, % at 10 µM;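 active means 10 µM primary screen giving 50% or more activity, confirmed by 40% or more on retest at that dose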
Mac1 fbg inh: blocks human CD11b/CD18 adhesion to fibrinogen; inhibition, % at 10 µM; P05107+P11215; K562 CD11b/CD18 adhesion to fibrinogen, ATPlite luminescence; Mn2+ added to activate the integrin; actives 0.54% (n = 93,000);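 active means primary inhibition of 50% or more at 10 µM, then 40% or more on retest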
Active calls of the source: *; · = not tested or not shown.

SMILES | Pyk2 oligo antag | FAK inh | CD11b adhes enh | Mac1 fbg inh
Cc1ccccc1NC(=O)C1CCCN1/C=C/C(=O)C(F)(F)F (stereo not drawn) | · | · | -2 | -3
O=c1c([N+](=O)[O-])c(NC2CCCCC2)c2ccccc2n1-c1ccccc1 | -3.7* | 4 | · | ·
CC1CN(S(=O)(=O)c2ccc(NC(=O)c3cc(-c4ccccc4O)n[nH]3)cc2)CC(C)O1 (stereo not drawn) | -3.1* | -1 | 0 | -1
COc1ccc(-c2cc(C3CCN(c4ccc(C(C)=O)cc4[N+](=O)[O-])CC3)[nH]n2)cc1 | -3.2* | 5 | · | ·
COc1cc(-c2nc(-c3ccc4c(c3)-c3ccccc3S4(=O)=O)c(-c3ccccc3)[nH]2)cc(OC)c1OC | -3* | 0 | 0 | 4
O=C(O)CCN1Cc2ccccc2C1=O | 0.2 | 1 | -3 | -6
O=C1c2cccc3c(O)ccc(c23)C(=O)N1Cc1ccccc1 | -0.09 | 1 | -3 | 66*
O=C(NCc1ccc(Cl)cc1Cl)C1CCN(S(=O)(=O)c2ccc3c(c2)OCCCO3)CC1 | · | · | 2 | 17
O=CNC1CCCc2c1[nH]c1ccc(Cl)cc21 (stereo not drawn) | -0.03 | 1 | 2 | -5
CCC(NC(=O)Nc1nnc(C(F)(F)F)s1)(C(F)(F)F)C(F)(F)F | -2.2 | 0 | -9 | 107*
CCOc1ccccc1C(=O)Nc1cc(Cl)ccc1O | -3.7* | 12 | 0 | -3
Fc1ccc(C(CCCn2nnc(-c3cccnc3)n2)c2ccc(F)cc2)cc1 | -3.7* | 0 | -2 | 44
CC(=O)NC1(C(F)(F)F)C(=O)Nc2c1c(=O)n(C)c(=O)n2C (stereo not drawn) | 0.93 | 2 | -2 | -15
COc1cccc(C(=O)NC2CC3CCCC(C2)N3CC(=O)Nc2ccc(N(C)C)cc2)c1 (stereo not drawn) | -0.38 | -3 | · | ·
CC(=O)Oc1ccc2ccccc2c1C(NC(=O)Cc1ccccc1)c1ccccc1 (stereo not drawn) | -4* | -6 | -3 | 11
Clc1ccc(-c2noc(CSc3nnc(Cc4cccs4)n3-c3ccccc3)n2)cc1 | · | 7 | -9 | 69*
Cc1ccc(/C=C(/C#N)c2nc(CCN3C(=O)c4ccccc4C3=O)cs2)cc1 | -3.2* | -1 | · | ·
O=c1cc(-c2ccccc2)[nH]c2[nH]n(-c3ccccc3)c(=O)c12 | -3.8* | -1 | 1 | -8
Cc1cc(OCC(=O)Nc2ccncc2)ccc1Br | 1.2 | -1 | -10 | 77*
O=[N+]([O-])c1cccc(NC(=S)NCCc2ccccc2)c1 | · | · | -8 | 104*
Cc1cc(C)n(-c2nc(Nc3ccccc3C)nc(-n3nc(C)cc3C)n2)n1 | · | -5 | · | ·
O=C(CSc1nc(-c2ccccc2)cs1)Nc1ccccc1[N+](=O)[O-] | · | · | 10 | 24
CCOC(=O)c1c(NC(=O)CSc2nncn2C)sc(C)c1C | 0.8 | -2 | 1 | -9
COc1ccccc1NC(=O)CSCc1nc2ccccc2[nH]1 | · | · | 0 | 2
Cc1ccc(-c2nc(-c3ccccn3)no2)cc1Cl | -1.4 | 3 | -3 | 71*
SMILES | Pyk2 oligo antag | FAK inh | CD11b adhes enh | Mac1 fbg inh
Clc1ccc(OCCSCc2nc3ccccc3[nH]2)cc1 | 2.1 | 3 | -12 | 76*
Cc1ccccc1OCCCCCn1ccnc1 | -0.31 | 0 | -5 | 6
Cc1cc(C)c2nc(-c3ccccn3)cc(C(=O)Nc3ccc(S(=O)(=O)Nc4cc(C)on4)cc3)c2c1 | -3* | 12 | 0 | 36
CCOc1cc(/C=C2\CCC/C(=C\c3cc(Cl)c(O)c(OCC)c3)C2=O)cc(Cl)c1O | -3.6* | 7 | · | ·
COc1cc(CNC2CCCC2)cc(Cl)c1OCc1ccccc1F | 0.8 | 0 | 1 | 47
N#CCSc1nc(Nc2ccc3c(c2)OCO3)c2ccccc2n1 | -4.2* | · | -2 | -6
O=C(CN1CCC(c2nc3ccccc3s2)CC1)NCc1cccs1 | 0.13 | 1 | -8 | 100*
CC(C)c1ccc(S(=O)(=O)/N=C2/C=C(Sc3ncn[nH]3)C(=O)c3ccccc32)cc1 | · | · | -4 | 102*
Cc1ccc(OCCSCc2nc3ccccc3[nH]2)cc1 | 1.4 | 0 | · | ·
Cc1ccc(NC(=O)c2ccc3c(c2)OCCO3)cc1S(=O)(=O)Nc1cccc(Cl)c1 | · | · | -6 | 98
Cc1nn(Cc2ccc(C(=O)Nc3ccc(Br)c4cccnc34)o2)c(C)c1Br | · | -2 | · | ·
CCOC(=O)c1ccc(NC(=O)CN(c2ccc(C)cc2)S(=O)(=O)c2c(C)n[nH]c2C)cc1 | -3.4* | -2 | -6 | -15
COc1ccnc(NCc2ccc(Cl)cc2)c1C#N | -3.6* | 3 | -6 | -4
Cc1ccc(Cl)cc1NC(=O)CSC(N)=O | 0.75 | 1 | -5 | -14
COc1ccc(C(=O)/C=C/c2ccccc2OC)c(OC(=O)c2ccc([N+](=O)[O-])cc2)c1 | -3.3* | 8 | · | ·
CCOC(=O)C1=C(C)NC(SCC(=O)OC)=C(C#N)C1c1ccc(C(=O)OC)cc1 (stereo not drawn) | -0.48 | -3 | 9 | 13
Cn1nc(-c2ccc(Cl)cc2)c2cc(C(=O)N3CCN(c4ccccn4)CC3)sc21 | · | -2 | 5 | 62*
COC(=O)C1=CNC=C(C(=O)OC)C1c1ccc(Cl)cc1 | -3.8* | 3 | 10 | -26
N#Cc1c(NC(=O)c2ccccc2Cl)n(Cc2ccccc2)c2nc3ccccc3nc12 | -2.5 | · | -6 | 100*
COc1ccc(-c2oc(NC(=O)CSc3nncn3C)c(C#N)c2-c2ccc(OC)cc2)cc1 | -3.8* | -2 | 0 | 5
O=C(NCc1ccco1)c1ccccc1NS(=O)(=O)c1ccc(Cl)s1 | -0.97 | 0 | -8 | 98*
Cc1nc2sccn2c1-c1csc(NCc2ccccc2)n1 | 0.46 | 10 | -9 | 109*
O=C1C(c2ccncc2)=C(O)c2ccccc21 | 0.26 | 15 | 1 | 18
COC(=O)N/N=C/c1cc(Cl)cc(Cl)c1OCc1ccccc1 | -1.8 | · | · | ·
CCOC(=O)c1cnc2ccc(C)cc2c1Sc1ccccc1C(=O)OC | -4.3* | 5 | 4 | -5
SMILES | Pyk2 oligo antag | FAK inh | CD11b adhes enh | Mac1 fbg inh
O=C(/C=C/Nc1cccc(O)c1)c1ccccc1 | -0.4 | · | -2 | 69*
CCCCC(=O)NC(c1cccc([N+](=O)[O-])c1)c1c(OC(C)=O)ccc2ccccc12 (stereo not drawn) | -4.3* | 2 | · | ·
O=C(NNC1=C(C(=O)C(F)(F)F)CCC1)c1ccc(Br)cc1 | -0.15 | -7 | -10 | 97*
N#CC1=C(N)Oc2ccc3ccc(O)cc3c2C1c1ccsc1 (stereo not drawn) | · | · | 1 | 25
CCN(CC)CC(=O)n1c2c(c3ccccc31)CCCC2 | -0.37 | · | 7 | 22
O=S(=O)(c1ccc(Cl)cc1)n1nnc2ccccc21 | 0.01 | 0 | · | ·
CCOC(=O)C1=C(C)NC(C)=C(C(=O)OCC)C1c1sccc1C | -3.3* | 12 | 3 | -8
Cc1onc(-c2c(F)cccc2Cl)c1C(=O)Nc1nnc(-c2ccccc2)s1 | -3.1* | -4 | -6 | 30
